# Screening data deposited in PubChem by Corson Lab, School of Medicine, Indiana University.
# FECH block = inhibitors of human ferrochelatase; P22830; purified FECH, Ni-mesoporphyrin absorbance 550 nm; calls only at 10 µM (by protocol); actives 3.3% (n = 20,000); AID 1671448;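 active = enzyme reaction rate more than 3 SD below the solvent-only control wells on the same plate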;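 note: lower slope than DMSO wells means FECH inhibition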
# Target sequence (P22830 whole entry, looked up): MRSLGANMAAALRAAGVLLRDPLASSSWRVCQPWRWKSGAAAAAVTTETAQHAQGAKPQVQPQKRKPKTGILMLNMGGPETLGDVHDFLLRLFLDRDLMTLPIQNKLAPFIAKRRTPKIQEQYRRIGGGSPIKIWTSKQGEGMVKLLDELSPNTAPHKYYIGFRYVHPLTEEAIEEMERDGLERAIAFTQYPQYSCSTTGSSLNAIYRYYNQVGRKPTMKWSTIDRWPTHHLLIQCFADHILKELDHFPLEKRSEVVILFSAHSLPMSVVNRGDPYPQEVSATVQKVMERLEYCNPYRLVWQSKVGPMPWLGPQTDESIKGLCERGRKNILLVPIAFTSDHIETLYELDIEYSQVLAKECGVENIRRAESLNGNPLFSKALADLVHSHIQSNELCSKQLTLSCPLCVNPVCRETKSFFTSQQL
# An asterisk follows results filed as active; i = inactive; + = active, no number. The sample as a whole holds a higher share of hits than the screen did.
SMILES,FECH block
CCOC(=O)C1CCCN(S(=O)(=O)c2cc(N3C(=O)CCS3(=O)=O)ccc2C)C1 (configuration not stated),+
Cc1cccnc1CN(Cc1ccccc1)C(=O)CSc1nnc(N)s1,i
CC(C)(C)c1ccc(-c2nc3nc(CNc4cccc(C(F)(F)F)c4)cc(=O)n3[nH]2)cc1,i
Cc1cccc(-c2c(-c3ccccc3)ncn2CCN2CCOC2=O)c1C,i
O=S(=O)(c1cc2ccccc2o1)N1CCCn2cncc2C1,i
CCCc1cc(=O)n2[nH]c(CNc3ccccc3F)nc2n1,+
Cc1ccc(-n2c(=O)n(C)c3c(C(N)=O)nc(-c4ccc(F)cc4F)nc32)cc1C,i
COc1ccccc1N(Cc1nc2nc(C)cc(C)n2n1)C(=O)C(C)C,i
CCCc1ccc(S(=O)(=O)NCc2nc3cccnc3n2C)cc1,+
CCc1ccccc1NCc1cc(=O)n2[nH]c(NCc3ccc(OC)cc3)nc2n1,i
COc1ccccc1-c1nc(Cn2c(=O)c3cnc(-c4cccnc4)nc3n(C)c2=O)c(C)o1,i
CCCc1cc(=O)n2[nH]c(CNc3ccc(F)cc3)nc2n1,+
O=C(CN1CCN(Cc2ccccc2)S1(=O)=O)Nc1cccc(Cl)c1,i
CCCc1c(C)nc2ncnn2c1Sc1ccc(NS(=O)(=O)c2cccc(Cl)c2)cc1,i
Cc1ccc(C)c(S(=O)(=O)NCc2nc3cccnc3n2CC(C)C)c1,i
COc1cccc(Nc2cc(-n3nc(C)cc3C)ncn2)c1,i
Cc1cc(C)cc(C(=O)Nc2ccc(Cl)c(N3CCCS3(=O)=O)c2)c1,i
CCN1CCN(Cc2cc(=O)n3[nH]c(-c4ccccc4C)nc3n2)CC1,i
Cc1ccc(N2C(=O)CCS2(=O)=O)cc1S(=O)(=O)N1CCC(C(N)=O)CC1,i
COc1ccc(OC)c(CNC(=O)CN2C(=O)c3cccnc3Sc3ccccc32)c1,+
COc1cc2c(=O)n(Cc3ccc(C(=O)NC(C)C)cc3)c(=O)n(CC(=O)NC(C)C)c2cc1OC,i
Cc1ccc(N2C(=O)CCS2(=O)=O)cc1S(=O)(=O)N1CCN(c2ccccc2F)CC1,+
CCOc1ccc(C(=O)C2CC(=O)Nc3[nH]ncc32)cc1OCC (configuration not stated),i
Cc1ccc(-c2nc3cccnc3n2CCNS(=O)(=O)c2cccc(Cl)c2)cc1,+
CSCC[C@@H](CO)Nc1nc(C2CCCC2)nc2c1cnn2C,i
SMILES,FECH block
CCN(CC)c1nc(Nc2cc(C)cc(C)c2)c2cnn(-c3ccccc3)c2n1,i
CCn1cc(Cl)c(C(=O)N2CCC(Cc3nnc(SC)n3C)CC2)n1,i
CCC(C)N(Cc1ccncc1)C(=O)c1ccc(C#CC(C)(C)O)cc1 (configuration not stated),i
COc1ccccc1NC(=O)CN1CCN(Cc2ccccc2Cl)S1(=O)=O,i
CN(Cc1noc(C2CC2)n1)C(=O)Nc1nc(-c2ccccc2)ns1,i
CC(C)(O)C#Cc1ccc(-c2nc(C3CC3)nn2-c2ccccc2)o1,i
CCOC(=O)c1cc2n(n1)CC(C)(C(=O)NCCC(C)C)N(c1cc(C)cc(C)c1)C2=O (configuration not stated),+
CCc1csc(CNC(=O)c2ccc(-c3ncn[nH]3)cc2)n1,i
COc1cc2c(=O)n(Cc3ccc(C(=O)NC4CCCC4)cc3)c(=O)n(CC(N)=O)c2cc1OC,i
CC(=O)Nc1c2n(c3ccccc13)CC(C)(C(=O)NC1CCCC1)N(Cc1ccc(F)cc1)C2=O (configuration not stated),i
O=c1cc(CNc2ccc(F)cc2)nc2nc(NCc3ccccc3)[nH]n12,i
COc1ccc(NC(=O)N2CCC(Cn3cc(C4CCCC4)nn3)CC2)cc1,i
CCc1c(C)nc2ncnn2c1Sc1ccc(NC(=O)c2c(OC)cccc2OC)cc1,i
Cc1cccc(N2CCN(c3ncc(NS(=O)(=O)c4cc(F)ccc4C)cc3C(=O)O)CC2C)c1 (configuration not stated),+
Cc1ccc(C2=CC(c3c(F)cccc3Cl)n3nc(NS(=O)(=O)c4ccccc4)nc3N2)cc1 (configuration not stated),i
CC(C)NC(=O)c1nc[nH]c1C(=O)NC1CCCC1,i
CNC(=O)c1[nH]cnc1C(=O)NC1CCCCC1,+
Cc1cccc(C(C(=O)N(C)Cc2nncn2C(C)C)N(C)C)c1 (configuration not stated),i
Cc1cccc(N(Cc2nc3nc(C)cc(C)n3n2)S(=O)(=O)c2ccccc2)c1,i
CC(C)CN(CC(C)C)c1ncc(NS(=O)(=O)c2ccccc2Cl)cc1C(=O)O,i
COc1cccc(OCC(=O)Nc2cc(N3CCCS3(=O)=O)ccc2C)c1,i
CC(C)c1nc(C(=O)N2CC[C@@H](c3ccc4c(c3)OCO4)[C@H](O)C2)cs1,i
O=c1cc(CNc2cccc(Cl)c2)nc2nc(NCc3ccccc3)[nH]n12,i
CC(C)Cc1cn(C2CCN(C(=O)c3ccc4c(c3)CCO4)CC2)nn1,i
Clc1ccccc1CNc1ncnc2oc3c(c12)CCCC3,+
O=C(Nc1nc2n(n1)C(c1ccc(Cl)cc1)C=C(c1ccc(Cl)cc1)N2)c1ccco1 (configuration not stated),i
COc1ccccc1NC(=O)Nc1nc(CC(=O)Nc2cccc(Br)c2)cs1,i
